In PubChem BioAssay (NCATS) one finds Potency and activity change, negative = inhibition data, which are given here for 42 compounds.

Assay [1] can be described thus: Primary qHTS for small molecule stabilizers of the endoplasmic reticulum resident proteome: Secreted ER Calcium Modulated Protein (SERCaMP) assay (AID 1508630). Note: % is set by controls: 0 for no effect and ±100 for the full control effect. In short, it runs like this:
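GLuc-SERCaMP-expressing SH-SY5Y cells, pretreated 16 h with compound, are challenged with thapsigargin to empty ER calcium stores; after 4 h, coelenterazine is added directly to the medium and luminescence is imaged.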

Assay [2] in a line: Counterscreen qHTS for small molecule stabilizers of the endoplasmic reticulum resident proteome: GLuc-NoTag assay (AID 1508627).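 For activity change, negative = inhibition: SH-SY5Y cells given compound then 100 nM thapsigargin to empty ER calcium; 0% = thapsigargin alone and -100% = DMSO vehicle control.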 Note: potency is the fitted concentration of half-maximal effect. In short, it runs like this: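 Luminescence of Gaussia luciferase secreted into the medium (coelenterazine, 0.07x final, unlysed cells) was the read-out. Human SH-SY5Y neuroblastoma cells constitutively secreting untagged GLuc received compound for 19 h, then 100 nM thapsigargin for 4 h.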
On the technique in general: A counterscreen serves to expose hits that act by an unwanted route or on another target.

For assay [3], the target named is Cytochrome P450 2D6 (Homo sapiens) (UniProt P10635). The experiment in a line: Cytochrome P450 family 2 subfamily D member 6 (CYP2D6) small molecule antagonists: luciferase biochemical (cell-free) qHTS assay (AID 1645840; active = well fitted curve in the direction sought with a large enough effect in the repeat runs; an effect the other way counts as inactive or inconclusive; note: nearly all actives have a fitted effect of over 55% in size; note: potency is the fitted concentration of half-maximal effect; for activity change, negative = inhibition: % is set by controls: 0 for no effect and ±100 for the full control effect). A digest of the protocol: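 P450-Glo luminescent screen: recombinant CYP2D6 enzyme–proluciferin substrate mix preincubated with compound 10 min at room temperature, then NADPH regeneration added for 1 h at room temperature. Detection reagent added for 20 min; luciferin light read as relative luminescence units.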
(qHTS replaces the single test concentration by a dilution series.)

The target of assay [4] is Cytochrome P450 3A4 (Homo sapiens) (UniProt P08684). Description: Cytochrome P450 family 3 subfamily A member 4 (CYP3A4) small molecule antagonists: luciferase qHTS assay (AID 1645841; active = well fitted curve in the direction sought with a large enough effect in the repeat runs; an effect the other way counts as inactive or inconclusive; note: nearly all actives have a fitted effect of over 45% in size; note: potency is the fitted concentration of half-maximal effect). A digest of the protocol: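 Luminescent CYP3A4 activity readout: compounds plus enzyme-substrate mix 10 min at room temperature, reaction started with NADPH regenerating system for 1 h, stopped with detection reagent, read after 20 min. Ketoconazole served as control.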

In assay [5] the target is Cytochrome P450 2C9 (Homo sapiens) (UniProt P11712). The experiment in a line: Cytochrome P450 family 2 subfamily C member 9 (CYP2C9) small molecule antagonists: luciferase biochemical (cell-free) qHTS assay (AID 1645842; active = well fitted curve in the direction sought with a large enough effect in the repeat runs; an effect the other way counts as inactive or inconclusive; note: nearly all actives have a fitted effect of over 55% in size; note: potency is the fitted concentration of half-maximal effect; for activity change, negative = inhibition: % is set by controls: 0 for no effect and ±100 for the full control effect). In short, it runs like this:
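Luminescence, after 20 min with luciferin detection reagent, reflected CYP2C9 turnover during a 1 h NADPH-driven reaction at 37C. Enzyme-substrate mix contained 0.4% bovine serum albumin and was preincubated with compound 10 min at room temperature.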

The nature of assay [6]: Primary qHTS to identify inhibitors of SARS-CoV-2 cell entry (AID 1645846; calls by dose curve; note: nearly all actives have a fitted effect of over 45% in size; note: potency is the fitted concentration of half-maximal effect). The note with it: activity change, negative = inhibition: at 57.1 µM (top of the series) unless noted. In short, it runs like this:
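Using luciferase-reporting pseudoviruses carrying Wuhan-Hu-1 spike, the screen tracks entry into stably ACE2-expressing cells over 48 hr. Activity is expressed relative to spike particles versus particles lacking any fusion protein.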

Assay [7] concerns the target Papain (Carica papaya) (UniProt P00784). Description: Primary qHTS assay for inhibitors of the protease papain (AID 1645873).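 Note: papain turnover of Z-FR-AMC read as the AMC fluorescence gain over 10 min; % is set by controls: 0 for no effect and ±100 for the full control effect.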
The nature of assay [8]: Cytotoxicity counterscreen for inhibitors of SARS-CoV-2 cell entry (AID 1645845; calls by dose curve; note: nearly all actives have a fitted effect of over 50% in size; note: potency is the fitted concentration of half-maximal effect). A digest of the protocol:
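48 h compound treatment (after 1 h preincubation), HEK293-ACE2 cells, 37 C/5% CO2; ATP luminescence endpoint; normalized to cell wells and media blanks.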

The nature of assay [9]: A High-Content qHTS Against Drug Library for the Identification of Small Molecules that Inhibit DYT1 Early Onset Primary Dystonia-Associated Cell Pathology (AID 1645839; calls by dose curve; note: potency is the fitted concentration of half-maximal effect). In short, it runs like this: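 In this high-content image screen, delE TorsinA mislocalization in inducible Flp-In 293 cells is scored as %pathology, with cell count serving as the counterscreen. Compound exposure lasts 48 h under tetracycline induction in reduced-serum medium.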

The structures appear in SMILES notation. Records with an inconclusive call do not appear. Calls of active or inactive are those of the source. Unless noted, calls come from the whole dose curve; as a rule, active = well fitted curve in the direction sought with a large enough effect; inconclusive = small, poorly fitted or top-dose-only effect, or another doubt; inactive = no such curve, though single readings can be large; an effect the other way counts as inactive or inconclusive.

Sequence of Cytochrome P450 2D6 (Homo sapiens) (P10635 whole entry, looked up): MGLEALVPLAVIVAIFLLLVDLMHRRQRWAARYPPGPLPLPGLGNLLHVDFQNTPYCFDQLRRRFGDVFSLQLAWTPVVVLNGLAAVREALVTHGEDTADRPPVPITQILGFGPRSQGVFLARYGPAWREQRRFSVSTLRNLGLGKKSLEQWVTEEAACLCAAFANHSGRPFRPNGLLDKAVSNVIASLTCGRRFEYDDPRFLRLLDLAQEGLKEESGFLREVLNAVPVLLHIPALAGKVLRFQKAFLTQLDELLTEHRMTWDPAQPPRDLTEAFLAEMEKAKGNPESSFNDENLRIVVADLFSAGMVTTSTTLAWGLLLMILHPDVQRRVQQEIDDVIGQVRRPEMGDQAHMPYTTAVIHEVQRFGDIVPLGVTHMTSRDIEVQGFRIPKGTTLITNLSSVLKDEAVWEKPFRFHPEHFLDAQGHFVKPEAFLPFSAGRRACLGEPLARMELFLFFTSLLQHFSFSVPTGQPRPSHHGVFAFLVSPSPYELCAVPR
Sequence of Papain (Carica papaya) (P00784 whole entry, looked up): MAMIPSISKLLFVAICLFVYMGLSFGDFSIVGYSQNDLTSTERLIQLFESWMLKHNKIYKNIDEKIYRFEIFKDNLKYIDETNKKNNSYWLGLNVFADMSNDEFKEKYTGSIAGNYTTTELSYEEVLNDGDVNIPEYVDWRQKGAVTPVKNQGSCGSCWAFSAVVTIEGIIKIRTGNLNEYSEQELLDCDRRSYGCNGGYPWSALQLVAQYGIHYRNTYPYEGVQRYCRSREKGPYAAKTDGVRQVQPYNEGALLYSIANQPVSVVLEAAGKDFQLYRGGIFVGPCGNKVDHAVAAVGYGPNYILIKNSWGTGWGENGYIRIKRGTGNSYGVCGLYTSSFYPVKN
Sequence of Cytochrome P450 3A4 (Homo sapiens) (P08684 whole entry, looked up): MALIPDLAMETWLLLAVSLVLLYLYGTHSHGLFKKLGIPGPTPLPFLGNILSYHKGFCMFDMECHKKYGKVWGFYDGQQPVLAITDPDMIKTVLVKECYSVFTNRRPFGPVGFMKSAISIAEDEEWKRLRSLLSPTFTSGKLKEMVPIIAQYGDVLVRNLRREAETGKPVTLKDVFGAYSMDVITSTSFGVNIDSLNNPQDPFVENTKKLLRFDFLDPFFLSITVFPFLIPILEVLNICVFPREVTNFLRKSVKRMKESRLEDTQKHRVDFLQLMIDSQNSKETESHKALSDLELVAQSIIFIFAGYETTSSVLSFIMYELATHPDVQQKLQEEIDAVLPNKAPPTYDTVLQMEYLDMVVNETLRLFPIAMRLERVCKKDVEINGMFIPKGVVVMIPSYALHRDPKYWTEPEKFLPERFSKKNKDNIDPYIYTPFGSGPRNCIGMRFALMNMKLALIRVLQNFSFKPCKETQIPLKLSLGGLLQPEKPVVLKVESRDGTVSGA
Sequence of Cytochrome P450 2C9 (Homo sapiens) (P11712 whole entry, looked up): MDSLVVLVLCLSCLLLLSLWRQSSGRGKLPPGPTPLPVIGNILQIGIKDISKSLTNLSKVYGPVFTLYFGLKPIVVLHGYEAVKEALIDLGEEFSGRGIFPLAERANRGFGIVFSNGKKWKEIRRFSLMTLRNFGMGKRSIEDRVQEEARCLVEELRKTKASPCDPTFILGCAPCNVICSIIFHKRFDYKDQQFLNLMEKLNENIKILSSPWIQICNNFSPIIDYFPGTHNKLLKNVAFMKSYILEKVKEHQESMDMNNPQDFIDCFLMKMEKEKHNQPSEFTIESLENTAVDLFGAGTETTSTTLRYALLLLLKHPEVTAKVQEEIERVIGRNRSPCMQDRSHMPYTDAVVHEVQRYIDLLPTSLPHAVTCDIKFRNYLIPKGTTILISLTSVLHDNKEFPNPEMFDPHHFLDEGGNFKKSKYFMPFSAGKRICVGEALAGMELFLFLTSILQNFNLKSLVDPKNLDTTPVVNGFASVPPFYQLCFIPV

With `C=C1C[C@H]2[C@H]3CCC(=O)[C@@]3(C)CC[C@@H]2[C@@]2(C)C=CC(=O)C=C12`, the Potency result in assay [1] was “inactive”.
Regarding `C[C@H]1CCCC=CC2C[C@H](O)C[C@@H]2[C@H](O)C=CC(=O)O1` (stereo partly specified), in [2], the Potency entry was “inactive”.
As to `Nc1ccc(Cl)cc1N`, the Potency entry in assay [2] is “inactive”. Further, the values for the Potency in assay [3], in [4] and in assay [5] were 25.9 µM (active), 7.96 µM (active) and 23.3 µM (active), respectively.
Regarding `CC(C)[C@]12O[C@@H]1[C@@H]1O[C@]13[C@]1(O[C@H]1C[C@@H]1C4=C(CC[C@@]13C)C(=O)OC4)[C@H]2O`, the Potency result in assay [1] was “inactive”.
On to `C/C=C(/C)C(=O)O[C@H]1C(C)=C2[C@H]([C@@H]1OC(=O)CCCCCCC)[C@@](C)(OC(C)=O)C[C@H](OC(=O)CCC)[C@@]1(O)[C@H]2OC(=O)[C@@]1(C)O`, for which the Potency result in [2] and in assay [1] was “inactive” throughout. In addition, the Potency in assay [6] was 22.4 µM (active).
Turning to `C#CCOC(=O)C1=CCCN(C)C1`, the Potency entry in assay [1] is “inactive”.
Take `C[C@]12CCC(=O)C(O)=C1CC[C@@H]1[C@H]3CCC(=O)[C@@]3(C)CC[C@@H]12`: the Potency result in assay [1] is “inactive”.
For `COc1cc2cc(c1Cl)N(C)C(=O)C[C@H](OC(=O)C(C)C)[C@]1(C)O[C@H]1[C@H](C)[C@@H]1C[C@@](O)(NC(=O)O1)[C@H](OC)C=CC=C(C)C2`, the Potency entry in assay [1] is “inactive”.
Regarding `O=[N+]([O-])c1ncc[nH]1`, in assay [1], the Potency result was “inactive”.
`C=CCN1CC[C@]23CCCCC2[C@H]1Cc1ccc(O)cc13` (stereo partly specified): the Potency entry in assay [2] and in assay [7] was “inactive” in each case.
On to `c1ccc2c(CN3CCNCC3)cccc2c1`, for which the Potency entry in [2] and in assay [8] was “inactive” throughout. Also, the activity change, negative = inhibition in assay [6] is -23.2%.
As for `Nc1ccc(N=Nc2ccccc2)cc1`, the Potency entry in [2] was “inactive”. The Potency was 41.1 µM (active) in assay [3] and 9.2 µM (active) in assay [5].
Take `Nc1c(Cl)c(Cl)c(Cl)c(Cl)c1Cl`: the Potency result in assay [2], in assay [9], in [3] and in assay [5] was “inactive” throughout.
As for `C[C@@]12OC(=O)[C@]1([C@@H](O)[C@@H]1C=CCCC1)NC(=O)[C@H]2CCCl`, in assay [1], the Potency entry is “inactive”.
Take `O=[N+]([O-])c1c2ccccc2cc2ccccc12`: the Potency result in assay [2] and in [3] was “inactive” throughout. Further, the Potency in assay [5] is 10.8 µM (active).
In the case of `Clc1ccc(C(c2ccc(Cl)cc2)n2cc[n+](CC(OCc3ccc(Cl)cc3Cl)c3ccc(Cl)cc3Cl)c2)cc1` (stereo unspecified), in [2], the Potency result is “inactive”. In [8], the Potency is 31.6 µM (active).
As to `CC(=O)OCC1=C(C(=O)O)N2C(=O)[C@@H](N)[C@@H]2SC1`, in [1], the Potency result was “inactive”.
For `Oc1ccc2c3c1O[C@H]1[C@@H](O)C=C[C@H]4[C@@H](C2)NCC[C@@]341`, the Potency result in assay [2], in assay [9] and in assay [5] was “inactive” in each case.
Take `C[C@@H]1[C@H](O)[C@@H](C)C=CC=CCCC=CC=CC=CC=C[C@H](O[C@H]2O[C@@H](C)[C@H](O)[C@@H](N)[C@@H]2O)CC2O[C@](O)(C[C@@H](O)[C@H](O)CC[C@@H](O)C[C@@H](O)C[C@@H](O)CC(=O)O[C@H]1C)C[C@H](O)[C@H]2C(=O)O`: the Potency result in assay [1] is “inactive”.
In the case of `CNCCc1ccc(O)c(O)c1`, in assay [2], the Potency was 11.2 µM (active). Besides, in assay [7], the Potency entry was “inactive”.
On to `CC(C)N[C@@H]1CCn2c(=O)[nH]c3cccc(c32)[C@@H]1O`, for which the Potency result in assay [1] was “inactive”.
On to `CC=C(C)C(=O)O[C@H]1C(C)=C2[C@@H]3OC(=O)[C@@](C)(O)[C@@]3(O)[C@@H](OC(=O)CCC)C[C@](C)(OC(C)=O)[C@@H]2[C@@H]1OC(=O)CCCCCCC`, for which the Potency entry in assay [2] and in assay [1] was “inactive” throughout.
With `CN1CCN(c2ccc([N+](=O)[O-])c3no[n+]([O-])c23)CC1`, the Potency entry in [2] and in assay [8] was “inactive” in each case. Also, the activity change, negative = inhibition in [6] is -23.8%.
As to `CC(N[C@H]1C[C@H]1c1ccccc1)c1ccc2c(c1)OCCO2` (stereo partly specified), in assay [1], the Potency result was “inactive”.
Same read-out and setting: the value for `COc1cccc2c1[C@]13CCN(CC4CC4)[C@H](C2)[C@]1(OC)CCC(=O)C3` was “inactive”; that for `COc1ccc2c(c1)CN(C)CC2c1ccc(Cl)c(Cl)c1` (stereo unspecified) was “inactive”.
For the compound `COC(C)(C)CCCC(C)C/C=C/C(C)=C/C(=O)OC(C)C` (stereo unspecified), the Potency result in assay [1], in [9] and in [3] was “inactive” in each case.
As for `O=S(=O)(c1ccc(Cl)cc1)c1ccc(Cl)cc1`, the Potency entry in assay [1] and in assay [9] was “inactive” throughout. For the same compound, in [5], the Potency is 27.8 µM (active).
In the case of `C[C@]12CC[C@H]3[C@@H](CCC4=CC(=O)CC[C@@]43C)[C@H]1CC[C@H]2O`, the Potency entry in [1] was “inactive”.
Consider `CCO/N=C(\CC)C1=C(O)CC(c2c(C)cc(C)cc2C)CC1=O` (stereo unspecified), for which the Potency entry in [1] and in assay [9] was “inactive” throughout. Also, in [5], the Potency was 4.48 µM (active).
Take `CCCCOC(=O)c1ccccc1C(=O)OCc1ccccc1`: the Potency result in assay [1] and in [9] was “inactive” each time. The Potency in assay [5] was 8.2 µM (active).
With `CC(=O)O[C@@]12CO[C@H]1C[C@H](O)[C@@]1(C)C(=O)[C@H](O)C3=C(C)[C@@H](O)C[C@@](O)([C@@H](OC(=O)c4ccccc4)[C@@H]21)C3(C)C`, the Potency entry in assay [1] was “inactive”.
With `O=C(Nc1ccccc1-c1ccc(Cl)cc1)c1cccnc1Cl`, the Potency result in [1], in [9] and in assay [5] was “inactive” throughout. Besides, the Potency in assay [3] was 22.4 µM (active).
Regarding `C[C@]12CC[C@H](O)CC1=CC[C@H]1[C@H]3CCC(=O)[C@@]3(C)CC[C@@H]12`, in assay [1], the Potency entry is “inactive”.
On to `O=C(O)c1cc(Oc2ccc(C(F)(F)F)cc2Cl)ccc1[N+](=O)[O-]`, for which the Potency result in [1] and in assay [9] was “inactive” in each case.
Take `CCCN(CCC)c1c([N+](=O)[O-])cc(S(N)(=O)=O)cc1[N+](=O)[O-]`: in assay [1], the Potency entry is “inactive”. For the same compound, the Potency was 28.2 µM (active) in assay [9], 29.1 µM (active) in assay [3], 8.44 µM (active) in assay [4] and 3.77 µM (active) in [5].
As to `CC(C)(O)C=CC(=O)[C@](C)(O)[C@H]1[C@H](O)C[C@]2(C)[C@@H]3CC=C4[C@@H](C=C(O)C(=O)C4(C)C)[C@]3(C)C(=O)C[C@@]12C`, in assay [1], the Potency result is “inactive”.
Turning to `CCCCc1ccc(C(=O)O)nc1`, the Potency result in assay [1], in assay [3], in assay [4], in assay [5] and in assay [7] was “inactive” each time.
`O=C(O)COc1nc(Cl)c(Cl)cc1Cl`: the Potency result in assay [1], in assay [9], in [3] and in assay [5] was “inactive” in each case.
As to `C=CCON=C(C[C@H]1O[C@@H]2O[C@]3(C)CC[C@@H]4[C@H](C)CC[C@@H]([C@H]1C)[C@@]24OO3)[C@H]1O[C@@H]2O[C@]3(C)CC[C@H]4[C@H](C)CC[C@@H]([C@@H]1C)[C@@]24OO3`, in assay [1], the Potency result is “inactive”.
Regarding `O=C(O)C(Cl)Cl`, the Potency entry in assay [1], in [9], in assay [3] and in assay [5] was “inactive” throughout.
For the compound `CC(Cc1ccc(O)cc1)NCC(O)c1cc(O)cc(O)c1` (stereo unspecified), the Potency result in [1], in assay [9], in assay [5], in [8], in assay [6] and in [7] was “inactive” throughout. Moreover, the Potency in assay [3] is 11 µM (active).
